Reference: PubChem BioAssay (NCATS)
A number with no mark means an inactive call. Inconclusive results are not listed. Active and inactive are the calls of the source. Unless noted, calls follow the shape of the dose curve; as a rule, active = well fitted curve in either direction with a large enough effect (not every such curve was filed as active); inconclusive = small, poorly fitted or top-dose-only effect, or another doubt; inactive = flat fitted curve, though single readings scatter.

Assays:
[1] = target: Lysosomal acid glucosylceramidase (Homo sapiens) (UniProt P04062); assay: Glucocerebrosidase-p2 (AID 348; in the data active = potency below about 10 µM; also: potency is read from the fitted curve at half-maximal effect); details: purified GBA, blue fluorogenic substrate, 40 min
Summary of the method: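 Compounds titrated from 0.6 nM upwards against 0.2 nM enzyme in pH 5.9 citric acid/KH2PO4, taurocholate, tween-20; blue fluorogenic substrate 80 uM, 40 min room temperature, stopped and read Ex 365/Em 440 for AC50.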

[2] = AP1 Signaling Pathway (AID 357); details: ME-180 AP-1-bla reporter, EGF-induced, beta-lactamase ratio, 5 h; at 7.69 µM (top of the series) unless noted;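 also: ME-180 reporter cells stimulated with EGF at its EC50 level; % is scaled to controls: 0 for no effect and ±100 for the full control effect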
Summary of the method: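 In this screen, ME-180 cells in Opti-MEM with 0.5% dialyzed FBS received EC50 EGF and compound titrations for 5 h. AP-1 reporter beta-lactamase was detected via CCF4 ratio, giving AC50 for positive and negative modulators.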

[3] = NFAT Signaling Pathway (AID 444); details: Jurkat NFAT-bla M1, carbachol, beta-lactamase ratio, 5 h; at 7.69 µM (top of the series) unless noted;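 also: carbachol stimulus at about its EC50 of 1 µM final; % is scaled to controls: 0 for no effect and ±100 for the full control effect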
Summary of the method: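 Jurkat cells with NFAT-driven β-lactamase reporter and co-expressed M1 receptor, stimulated with carbachol (final 1 uM, ~EC50), compound titration, 5 h at 37 °C. CCF4 loaded 1 h at RT; 460/530 nm ratio gave %activity and AC50.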

[4] = Stat Signaling Pathway (AID 446); details: ME-180 SIE beta-lactamase reporter, IL-6 stimulated, 5 h; at 7.69 µM (top of the series) unless noted;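 also: ME-180 cervical cancer cells given 40 pM IL-6 alongside compound; SIE-controlled beta-lactamase reporter measured as 460/530 nm FRET emission ratio; % is scaled to controls: 0 for no effect and ±100 for the full control effect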
Summary of the method: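 ME-180 SIE-bla cells; overnight plating; cpd + IL-6 40 pM, 5 h, 37 C; LiveBLAzer 2.5 h RT; 460/530 nm emission ratio. Normalized to 300 pM IL-6 and 125 nM JAK inhibitor controls.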

[5] = target: Glucocorticoid receptor (Homo sapiens) (UniProt P04150); assay: GR-GFP Redistribution (AID 450;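 active = compounds whose dose series gives a full or clear partial fitted curve of increased nuclear translocation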; also: potency is read from the fitted curve at half-maximal effect); details: U2OS GR-GFP nuclear translocation, laser cytometry, 2 h
[6] = target: Mitogen-activated protein kinase 10 (Mus musculus) (UniProt Q61831); assay: JNK3 AlphaScreen Assay (AID 530); details: JNK3 lysate, c-Jun phosphorylation; series mostly up to 11.4 µM;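 also: kinase came from lysate of stimulated human HepG2 cells; signal reports phosphorylation of biotinylated GST-cJun 1-79 at Ser73 with 10 µM ATP; % is scaled to controls: 0 for no effect and ±100 for the full control effect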
Summary of the method: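 Pre-activated (IL-1β/TNFα) JNK3 in HepG2 lysates phosphorylates biotin-GST-cJun(1-79), 10 uM ATP; anti-phospho-cJun(Ser73) AlphaScreen read at room temperature, pH 7.6 Tris buffer. Compounds pre-incubated 15 min as titrations.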

[7] = target: 3',5'-cyclic-AMP phosphodiesterase 4B (Homo sapiens) (UniProt Q07343); assay: qHTS Assay for Inhibitors of PDE-IV (AID 607; active = well fitted activation curve with a large enough effect in the main read-out, with a control signal flat, not every such curve was filed as active; also: % of control where 0% means no effect); details: HEK293 ACTOne CNG channel cells, membrane potential fluorescence; series mostly up to 22.9 µM
Summary of the method: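 ACTOne HEK293 cells carry a modified cAMP-gated CNG channel and express endogenous PDE4; plated 1000 cells/well, compounds up to 22.9 uM final. Membrane-potential dye fluorescence (ex 535/em 590) was read; parental cells received 10 uM forskolin + 100 uM RO 20-1724.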

[8] = qHTS Assay for Identification of Small Molecule Agonists for Hypoxia Response Element Signaling Pathway (AID 914; active = well fitted activation curve with a large enough effect in the signal ratio, with a control signal flat, not every such curve was filed as active; the % refers to the signal ratio; also: % of control where 0% means no effect); details: ME-180 (cervical carcinoma) HRE-bla reporter, beta-lactamase ratio, CoCl2, 17 h; activation: hits give high values
Summary of the method: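 Reporter activity (beta-lactamase, CCF4 460nm/530nm ratio) in HRE-bla ME-180 cells is recorded after 17 h compound exposure with EC50 CoCl2 at 37 degrees Celsius. AC50 values come from titration data.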

[9] = target: Glucocorticoid receptor (Homo sapiens) (UniProt P04150); assay: GR-EFC Redistribution (AID 451; calls by dose curve; also: potency is read from the fitted curve at half-maximal effect); details: CHO-K1 GR-EFC translocation, beta-gal luminescence, 2 h
Summary of the method: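 CHO-K1 cells expressing nuclear EA and GR-ED fragments of b-gal; compounds titrated up to 46 uM final, 2 h at 37 C. GR nuclear translocation read as complemented b-gal luminescence after 1 h RT detection.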

[10] = target: Cytochrome P450 3A4 (Homo sapiens) (UniProt P08684); assay: qHTS Assay for Inhibitors and Substrates of Cytochrome P450 3A4 (AID 884; active = well fitted curve in the direction sought with a large enough effect; an effect the other way counts as inactive or inconclusive; also: potency is read from the fitted curve at half-maximal effect; nearly all actives have a fitted effect of over 50% in size); details: recombinant CYP3A4, Luciferin-PPXE luminescence; series mostly up to 57.1 µM
Summary of the method: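 20 nM human CYP3A4 with 25 uM Luciferin-PPXE (at KM) in 200 mM KPO4, preincubated 10 min with compound; NADPH regeneration started a 60 min RT reaction. Luciferin detected by luminescence, normalized to 57 uM ketoconazole as full inhibition.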

[11] = target: Cytochrome P450 3A4 (Homo sapiens) (UniProt P08684); assay: qHTS Assay for Activators of Cytochrome P450 3A4 (AID 885; active = well fitted curve in the direction sought with a large enough effect; an effect the other way counts as inactive or inconclusive; also: nearly all actives have a fitted effect of over 65% in size); details: recombinant CYP3A4, Luciferin-PPXE luminescence, 60 min; series mostly up to 11.4 µM
Summary of the method: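 20nM CYP3A4 + 25uM Luciferin-PPXE (=KM), 200mM KPO4; cpd 10 min RT; NADPH regen, 60 min RT; stop w/ detection buffer, 20 min; luminescence. Normalized to 57 uM ketoconazole.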

[12] = Confirmation and Secondary Assay for Modulators of Hemoglobin Beta Chain Splicing at IVS2 654 locus (AID 910; active = well fitted curve in the direction sought with a large enough effect; an effect the other way counts as inactive or inconclusive;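 also: HeLa cells stably carrying EGFP split by mutant beta-globin IVS2-654 intron; % of control where 0% means no effect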); details: HeLa EGFP-654 splicing reporter, GFP fluorescence, 48 h; series mostly up to 38.3 µM
Summary of the method: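 HeLa cells stably expressing EGFP interrupted by β-globin IVS2-654 intron, seeded overnight in Opti-MEM/2% FCS, then treated 2 days at 37 °C. Restored splicing read as total peak GFP intensity per well by laser scanning cytometry (488 nm excitation, 500–520 nm emission); 500 nM antisense PNA as control.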

Sequence of Glucocorticoid receptor (Homo sapiens) (P04150 whole entry, looked up, the tested form may be a part): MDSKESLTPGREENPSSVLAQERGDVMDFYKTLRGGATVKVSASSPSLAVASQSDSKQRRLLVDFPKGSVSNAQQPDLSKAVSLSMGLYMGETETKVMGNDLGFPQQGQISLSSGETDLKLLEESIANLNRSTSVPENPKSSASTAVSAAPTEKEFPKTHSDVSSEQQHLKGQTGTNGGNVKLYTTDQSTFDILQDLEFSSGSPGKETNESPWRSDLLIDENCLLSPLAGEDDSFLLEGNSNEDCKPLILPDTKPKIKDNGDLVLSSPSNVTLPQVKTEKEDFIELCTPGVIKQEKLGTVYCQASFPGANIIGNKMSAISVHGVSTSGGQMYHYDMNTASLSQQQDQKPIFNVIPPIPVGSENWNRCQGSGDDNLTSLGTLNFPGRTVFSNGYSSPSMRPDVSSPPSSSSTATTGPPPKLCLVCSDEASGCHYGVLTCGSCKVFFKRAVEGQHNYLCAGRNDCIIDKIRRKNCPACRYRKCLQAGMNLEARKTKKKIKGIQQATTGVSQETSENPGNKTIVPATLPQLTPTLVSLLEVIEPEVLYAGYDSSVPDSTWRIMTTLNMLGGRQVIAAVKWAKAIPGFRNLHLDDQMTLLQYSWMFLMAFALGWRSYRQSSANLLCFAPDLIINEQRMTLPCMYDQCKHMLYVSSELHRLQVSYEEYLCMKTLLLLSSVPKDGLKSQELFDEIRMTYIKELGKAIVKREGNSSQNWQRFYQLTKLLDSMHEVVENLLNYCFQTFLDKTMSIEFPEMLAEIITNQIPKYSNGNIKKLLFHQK
Sequence of 3',5'-cyclic-AMP phosphodiesterase 4B (Homo sapiens) (Q07343 whole entry, looked up): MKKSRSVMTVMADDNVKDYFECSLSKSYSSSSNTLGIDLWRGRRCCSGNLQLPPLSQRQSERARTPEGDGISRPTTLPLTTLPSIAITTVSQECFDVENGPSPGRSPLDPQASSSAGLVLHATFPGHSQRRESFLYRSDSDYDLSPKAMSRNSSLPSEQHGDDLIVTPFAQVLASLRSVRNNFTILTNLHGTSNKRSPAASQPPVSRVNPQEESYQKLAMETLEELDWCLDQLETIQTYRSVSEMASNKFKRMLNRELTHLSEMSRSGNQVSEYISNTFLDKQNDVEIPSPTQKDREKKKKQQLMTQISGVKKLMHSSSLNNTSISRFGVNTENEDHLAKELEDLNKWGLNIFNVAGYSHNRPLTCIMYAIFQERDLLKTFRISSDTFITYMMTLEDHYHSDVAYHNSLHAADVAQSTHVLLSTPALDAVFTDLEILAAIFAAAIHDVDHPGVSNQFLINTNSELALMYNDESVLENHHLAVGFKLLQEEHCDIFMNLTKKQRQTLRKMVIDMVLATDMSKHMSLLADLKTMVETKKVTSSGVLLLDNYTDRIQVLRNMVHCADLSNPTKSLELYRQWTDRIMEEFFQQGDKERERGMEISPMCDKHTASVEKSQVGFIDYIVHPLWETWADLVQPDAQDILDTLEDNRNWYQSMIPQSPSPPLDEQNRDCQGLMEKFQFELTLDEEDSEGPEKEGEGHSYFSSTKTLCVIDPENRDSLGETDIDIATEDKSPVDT
Sequence of Lysosomal acid glucosylceramidase (Homo sapiens) (P04062 whole entry, looked up): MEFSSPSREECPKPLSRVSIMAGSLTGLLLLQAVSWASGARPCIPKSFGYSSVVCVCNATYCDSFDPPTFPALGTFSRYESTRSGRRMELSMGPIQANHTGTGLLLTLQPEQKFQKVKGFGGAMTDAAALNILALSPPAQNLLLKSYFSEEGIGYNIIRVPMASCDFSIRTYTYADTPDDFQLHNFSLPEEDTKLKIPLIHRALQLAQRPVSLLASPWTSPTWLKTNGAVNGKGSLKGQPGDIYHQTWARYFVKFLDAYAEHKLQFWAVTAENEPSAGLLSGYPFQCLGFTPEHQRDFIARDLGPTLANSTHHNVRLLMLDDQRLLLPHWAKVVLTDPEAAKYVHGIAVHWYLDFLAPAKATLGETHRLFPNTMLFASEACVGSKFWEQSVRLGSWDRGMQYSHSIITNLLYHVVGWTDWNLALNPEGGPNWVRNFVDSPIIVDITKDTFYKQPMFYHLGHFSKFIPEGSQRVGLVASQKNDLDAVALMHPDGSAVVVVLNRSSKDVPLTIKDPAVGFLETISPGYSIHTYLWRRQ
Sequence of Cytochrome P450 3A4 (Homo sapiens) (P08684 whole entry, looked up): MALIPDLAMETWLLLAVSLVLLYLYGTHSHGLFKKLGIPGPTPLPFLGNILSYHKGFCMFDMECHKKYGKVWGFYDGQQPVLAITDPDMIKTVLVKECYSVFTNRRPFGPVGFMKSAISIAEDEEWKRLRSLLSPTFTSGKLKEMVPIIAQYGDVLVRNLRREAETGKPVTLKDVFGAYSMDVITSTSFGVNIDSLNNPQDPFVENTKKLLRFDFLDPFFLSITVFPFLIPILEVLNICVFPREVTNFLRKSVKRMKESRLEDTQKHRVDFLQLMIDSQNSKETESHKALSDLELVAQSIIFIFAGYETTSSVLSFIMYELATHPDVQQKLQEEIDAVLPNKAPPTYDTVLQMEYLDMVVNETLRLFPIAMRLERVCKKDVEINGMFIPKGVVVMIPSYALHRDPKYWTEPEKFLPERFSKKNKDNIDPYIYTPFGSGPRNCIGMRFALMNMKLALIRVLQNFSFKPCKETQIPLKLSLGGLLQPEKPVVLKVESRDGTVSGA

| SMILES | Potency [1] [µM] | activity change, negative = inhibition [2] [%] | activity change, negative = inhibition [3] [%] | activity, negative = inhibition [4] [%] | Potency [5] [µM] | Potency [6] | Potency [7] | activation [8] [%] | Potency [9] [µM] | Potency [10] | Potency [11] | outcome [12] |
| --- | --- | --- | --- | --- | --- | --- | --- | --- | --- | --- | --- | --- |
| O=C(C[C@@H](C(=O)O)N1CCOCC1)c1ccccc1 | > 11.4 | 8.49 | -28.5 | -2.89 | > 46 | inactive | inactive | 16 |  |  |  |  |
| O=C(O)c1ccc2c(c1C(=O)O)C(=O)OC2(c1ccc(O)cc1)c1ccc(O)cc1 | > 11.4 | 2.33 | 0.0722 | 1.84 | > 46 | inactive | inactive | 9.96 | > 9.22 |  |  |  |
| O=S(=O)(O)c1ccc(NN(c2c(O)ccc3ccccc23)S(=O)(=O)O)cc1 | > 11.4 | 8.88 | -1.45 | -0.169 | > 46 |  | inactive |  | > 9.22 |  |  |  |
| CC(C)(CO)N1CCN(C(=S)Nc2ccccc2)CC1 | > 11.4 | 7.77 | 17.5 | -2.59 | > 46 | inactive | inactive | 10 |  |  |  |  |
| O=C(CON1C(=O)c2ccccc2C1=O)c1ccccc1 | > 11.4 | -3.99 | 4.1 | 1.01 | > 46 | inactive | inactive | -13.1 | > 9.22 |  |  |  |
| Cc1cc(=O)[nH]c2cc3oc4ccccc4c3cc12 | > 11.4 | 6.73 | 8.67 | -1.36 | > 46 | inactive | inactive | -6.85 |  |  |  |  |
| O=S(=O)(O)c1ccc2c(N=Nc3cccc4ccccc34)c(O)c(S(=O)(=O)O)cc2c1 | > 11.4 | -5.27 | -7.38 | -0.528 | > 46 |  | inactive |  | > 9.22 |  |  |  |
| O=C(O)C[C@H](Sc1ccccc1)c1ccccc1 | > 11.4 | 7.59 | 8.06 | -24.9 | > 46 | inactive | inactive | -1.84 | > 9.22 |  |  |  |
| O=S(=O)(O)c1ccc2c(N=Nc3c(O)ccc4ccccc34)cccc2c1 | > 11.4 | -13.3 | -11.8 | -5.48 | > 46 |  | inactive |  | > 9.22 |  |  |  |
| O=c1[nH][nH]c(=S)c(=O)[nH]1 | > 11.4 | -2.98 | 12.7 | 3.19 | > 46 | inactive | inactive | 5.24 | > 9.22 |  |  |  |
| Clc1ccccc1/C=C\c1ccnc2ccccc12 | > 11.4 | -23.6 | 2.98 | 1.25 | > 46 | inactive | inactive | -24.5 | > 9.22 |  |  |  |
| Cc1ccc(N=Nc2c(O)c(S(=O)(=O)O)cc3cc(S(=O)(=O)O)ccc23)c(C)c1 | > 11.4 | 19.9 | 10.1 | -2.41 | > 46 |  | inactive |  | > 9.22 |  |  |  |
| CS(=O)(=O)Nc1cccc(-c2nc(NCc3cccnc3)c3ccccc3n2)c1 | > 11.4 | -19.8 | 23.6 | -19.5 | > 46 | inactive |  |  | > 46 | 2 µM (active) | inactive | inactive |
| N#CCCn1c(=O)c(-c2cc(F)cc(F)c2)nc2cnc(Oc3cccc(Cl)c3)nc21 | > 11.4 | -12.5 | -4.95 | 12.5 | > 9.22 |  | inactive |  | > 46 |  | inactive |  |
| CN(C)Cc1nsc(N(C)C)n1 | > 11.4 | 6.96 | 0.0247 | 11.1 |  | inactive | inactive |  | > 9.22 |  |  |  |
| CS(=O)(=O)c1ccc(/C=N\NC(N)=S)cc1 | > 11.4 | 2.65 | 1.52 | -2.81 | > 46 |  | inactive |  | > 9.22 |  |  |  |
